Most compounds without a hit are left out; they make up all but 15% or so of the library.
ELG1 DNA repair: ELG1-dependent DNA repair inhibition; HEK293T ELG1-luciferase reporter, luminescence, 16 h; DNA damage induced by 5-fluorouridine; Potency, µM (titrated, usually from 46.1 µM), usual class: inhibitors; actives 2.3% (n = 330,000); AID 504467; also: nearly all actives have a fitted effect of over 55% in size
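Quantitative HTS, concentration-response format. 2,000 cells/well co-treated with 5-fluorouridine and compound, 16 hr in 5% CO2 at 37 °C; ONE-Glo luminescence read after 30 min.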
Gal4-VP16 FLuc: counter-screen for ROR gamma inhibitors: Gal4-VP16 reporter; actives 3.5% (n = 310,000); Drosophila S2 Gal4-VP16 UAS-luciferase, luminescence, 20 h; Potency, µM (top dose mostly 53.6 µM), hits mostly inhibitors;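 also: Gal4-VP16 expression switched on by copper sulfate through the metallothionein promoter; nearly all actives have a fitted effect of over 50% in size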
RORg inh: inhibitors of mouse ROR gamma transcriptional activity | Potency, µM (top dose mostly 53.6 µM), hits mostly inhibitors | actives 5.4% (n = 310,000) | Drosophila S2 Gal4-RORgamma UAS-luciferase reporter, 20 h | P51450; also: nearly all actives have a fitted effect of over 60% in size
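Drosophila Schneider cells stably carrying a metallothionein-driven Gal4 DBD–ROR gamma fusion and a UAS-Photinus luciferase reporter were exposed to compound for 1 hr, then induced with copper sulfate (700 uM final) for 20 hr at ambient temperature before luminescence reading.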
DT40 TDP1 CPT: DT40-hTDP1 cell growth loss with CPT; actives 12% (n = 420,000); chicken DT40 Tdp1-/-;hTDP1 cells + 20 nM CPT, ATP luminescence, 48 h; Potency, µM (doses to about 46.2 µM), most hits filed as inhibitors; also: nearly all actives have a fitted effect of over 55% in size
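Chicken DT40 Tdp1-/- cells stably complemented with human TDP1 were seeded at 400 cells/well in medium containing 20 nM camptothecin, exposed to pin-transferred compounds, and grown at 37 °C for at least 48 hr. Viability was read as ATP luminescence.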
DT40 TDP1 no CPT: qHTS for Inhibitors of human tyrosyl-DNA phosphodiesterase 1 (TDP1): qHTS in cells in absence of CPT. DT40 Tdp1-/- hTDP1 cells, no CPT, ATP luminescence, 48 h. Potency, µM (highest dose often 46.2 µM), usual class: inhibitors. actives 15% (n = 420,000). AID 686978, 2013; also: nearly all actives have a fitted effect of over 55% in size
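Chicken DT40 Tdp1-/- cells stably complemented with human TDP1 were seeded at 400 cells/well with DMSO in place of 20 nM camptothecin. After compound pinning, cells grew at least 48 hr at 37 °C; viability read by CellTiter-Glo luminescence.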
12-LOX inh: inhibitors of human 12S-lipoxygenase ALOX12; purified 12hLO, xylenol orange hydroperoxide absorbance; Potency, µM (titrated, usually from 108 µM), hits mostly inhibitors; actives 1.1% (n = 580,000)
Target sequence (P18054 whole entry, looked up): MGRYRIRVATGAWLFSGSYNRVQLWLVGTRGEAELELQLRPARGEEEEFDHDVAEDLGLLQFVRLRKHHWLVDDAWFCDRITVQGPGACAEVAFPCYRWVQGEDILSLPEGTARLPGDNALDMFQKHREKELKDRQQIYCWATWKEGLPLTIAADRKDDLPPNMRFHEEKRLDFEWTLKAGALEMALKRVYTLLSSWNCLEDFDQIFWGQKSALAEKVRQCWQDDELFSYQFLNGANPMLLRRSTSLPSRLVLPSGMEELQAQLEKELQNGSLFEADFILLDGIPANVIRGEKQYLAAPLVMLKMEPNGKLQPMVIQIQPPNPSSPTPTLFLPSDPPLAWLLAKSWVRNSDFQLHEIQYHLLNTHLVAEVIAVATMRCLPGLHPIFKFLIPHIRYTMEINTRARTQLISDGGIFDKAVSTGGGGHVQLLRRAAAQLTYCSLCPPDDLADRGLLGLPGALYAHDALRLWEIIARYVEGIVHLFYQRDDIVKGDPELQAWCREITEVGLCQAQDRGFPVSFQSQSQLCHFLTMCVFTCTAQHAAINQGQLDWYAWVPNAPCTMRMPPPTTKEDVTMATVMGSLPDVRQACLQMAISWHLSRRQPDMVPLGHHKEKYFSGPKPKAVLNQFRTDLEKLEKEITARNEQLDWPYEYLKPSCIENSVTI
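Purified human 12hLO (150 nM final) in 25 mM Hepes, 0.01% Triton X-100, pH 7.0 was preincubated 15 min at room temperature with compound. Then 40 uM arachidonic acid was added, 30 min. Hydroperoxide was read by Fe-XO absorbance ratio 573/405 nm.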
Hits are given with their value; - = inactive; ? = inconclusive; . = no result given; [ ] = another dose, or the depositor's remark. Calls follow the shape of the dose curve; as a rule, active = well fitted curve in the direction sought with a large enough effect; inconclusive = small, poorly fitted or top-dose-only effect, or another doubt; inactive = no such curve, though single readings can be large; an effect the other way counts as inactive or inconclusive.

SMILES | ELG1 DNA repair | Gal4-VP16 FLuc | RORg inh | DT40 TDP1 CPT | DT40 TDP1 no CPT | 12-LOX inh
N#CC1=C(SCC(=O)Nc2ccccc2C(F)(F)F)NC(=O)CC1c1ccc(F)cc1 (centres undefined) | . | . | . | . | . | -
CCC(=O)N1CCCc2cc(S(=O)(=O)N3CCC(C(=O)Nc4ccc(C#N)cc4)CC3)ccc21 | . | . | . | 18µM | ? | -
C=CCNS(=O)(=O)c1cc(C(=O)O)ccc1F | . | . | . | . | . | -
CN(C(=O)COC(=O)CSc1ccc([N+](=O)[O-])cc1)c1ccccc1 | - | . | . | 23.1µM | 29.1µM | ?
Cc1ccc(N/C(N)=N/c2nc3c(c(=O)[nH]2)CCCC3)c(C)c1 | - | - | - | 13µM | 11.6µM | -
O=C(N/N=C/c1cccc(OC(=O)N2CCOCC2)c1)c1cccs1 | ? | 13µM | ? | - | ? | -
CCS(=O)(=O)c1ccc2oc(Nc3ccc(C(C)C)cc3)nc2c1 | - | - | - | 16µM | 23µM | 7.1µM
O=C(CCCNS(=O)(=O)c1cccs1)N1CCN(c2ccc(F)cc2)CC1 | - | - | ? | - | ? | -
CCOC(=O)C1=C(O)/C(=C/c2cc(OC)c(OC)c(OC)c2)SC1=Nc1ccc(OC)cc1 | ? | - | - | ? | 20.6µM | -
O=C(Cc1ccc(Cl)c(Cl)c1)NCc1ccccn1 | . | . | . | . | . | -
CC(=O)C[C@](N)(c1ccccc1)C(F)(F)F | . | . | . | . | . | -
CCOC(=O)c1sc2nc(C)nc(NCCc3ccccn3)c2c1C | 21µM | - | - | 21µM | 21µM | -
CC(C)C(C#CCN1CCCCC1)(c1ccccc1)c1ccccc1 | . | . | . | . | . | 20µM
COc1ccc(-c2noc(COc3ccccc3OC)n2)cc1OC | - | - | - | 16µM | ? | -
CCCn1c(C)c(CC(=O)NCc2cccnc2)c2c1CC(C)(C)CC2=O | . | . | . | . | . | -
CC(=O)NNC(=O)c1[nH]c2ccc(Cl)cc2c1-c1ccccc1 | - | - | - | - | ? | -
Cc1c(-c2ccc(O)cc2)nn(-c2ccc(O)cc2)c1-c1ccc(OCCN2CCCCC2)cc1 | . | - | ? | 18.8µM | 29.9µM | 20µM
O=C(Cn1ccn2nc3c(c2c1=O)CCCC3)NCc1cccs1 | . | . | . | . | . | -
C#CCNC(=O)C[C@@H]1c2nc(NC(=O)C3CCCCC3)sc2C[C@@H]2[C@](C)(CO)[C@H](O)CC[C@]21C | . | . | . | . | . | -
CCOC(=O)[C@]12CCCC=C1N(CCC1=CCCCC1)C(=O)[C@H](CC(=O)NCCc1ccccc1OC)C2 | . | . | . | 13µM | 13µM | -
Cc1ccc(NC(=O)Cn2c(=O)n(-c3ccc(C)cc3)c(=O)c3ccc(C(=O)NCc4ccccc4Cl)cc32)cc1 | . | . | . | 7.31µM | 13µM | -
COc1ccc(S(=O)(=O)N2CCN(c3cc(N4CCCCC4)nc(C)n3)CC2)c(C)c1C | . | . | . | . | . | -
Cc1nc(S/C(=C\c2ccc(-c3ccc(C(=O)O)c(Cl)c3)o2)C(=O)O)n[nH]1 | - | - | - | - | - | ?
c1ccc(C2=Nc3ccccc3NC(c3ccccc3)C2)cc1 (centres undefined) | ? | - | ? | ? | 14.6µM | -
Cc1ncccc1C(=O)N1CCCC(C(=O)c2ccc3c4c(cccc24)CC3)C1 (centres undefined) | ? | - | ? | ? | ? | -
SMILES | ELG1 DNA repair | Gal4-VP16 FLuc | RORg inh | DT40 TDP1 CPT | DT40 TDP1 no CPT | 12-LOX inh
COc1ccc(C(=O)Cn2cnc3ccccc3c2=O)c(OC)c1 | - | 8.9µM | 4.5µM | - | ? | -
O=C(C[C@H]1C=C[C@@H](NS(=O)(=O)c2ccccc2)[C@@H](CO)O1)NCc1ccc(Cl)c(Cl)c1 | . | . | . | ? | 18µM | -
CCn1c(=O)n(CC)c2cc(N3CCCC3)c(NC(=O)c3cc(Br)ccc3OC)cc21 | ? | ? | - | ? | ? | -
CC(NC(=O)CCCCCCN1C(=O)c2ccccc2C1=O)c1ccc2c(c1)CCCC2 (centres undefined) | 23.1µM | 10µM | ? | 23.1µM | ? | -
CC(=O)N1N=C(c2ccccc2)CC1c1cn(C)c2ccccc12 (centres undefined) | ? | - | - | ? | 21µM | -
OC(c1ccccc1)c1nccc2ccccc12 (centres undefined) | - | - | 13µM | - | - | ?
COc1ccc(OC)c(S(=O)(=O)NCC(c2ccco2)N2CCc3ccccc32)c1 (centres undefined) | - | . | . | ? | ? | 40µM
Cc1nc(Cl)sc1C(=O)Nc1ccc(F)cc1 | . | . | . | - | - | -
COc1ccc(Cl)cc1S(=O)(=O)NC1CCc2n[nH]c(=O)n2CC1 (centres undefined) | . | . | . | . | . | -
CNC(=O)CCn1ncc2cc(OCc3ccccc3-c3ccc(F)cc3C)ccc21 | . | . | . | . | . | 63µM
CN(C(=O)Cn1cc(S(=O)(=O)Cc2ccccc2Cl)c2ccccc21)c1ccccc1 | . | . | . | 21µM | 21µM | ?
O=C(Cn1c(=O)n(CC2CCC(C(=O)NCCc3ccccc3)CC2)c(=O)c2ccccc21)Nc1ccccc1 (centres undefined) | . | . | . | - | - | -
c1ccc(OCC2CN(Cc3ccncc3)CC23CN(c2ccccc2)C3)cc1 (centres undefined) | . | . | . | . | . | -
Cc1cc(Cl)c2oc(C(=O)NCC(C)(C)N3CCOCC3)c(C)c2c1 | ? | - | - | 23µM | ? | -
COc1ccccc1NC(=O)COc1ccccc1 | ? | - | - | - | - | -
CCCCn1nnc(NC(=S)NC(=O)c2ccc(OCC)c([N+](=O)[O-])c2)n1 | - | 2.5µM | 2.8µM | ? | 21µM | ?
CC(C)n1ccc2c(NC(=O)C[C@H]3NC(=O)c4ccccc4NC3=O)cccc21 | . | . | . | . | . | -
COc1cc(CNC(=O)c2nccnc2N)ccc1OCc1ccncc1 | . | . | . | . | . | -
Cc1ccc2nc(SCc3nnc(-c4ccccc4)o3)[nH]c2c1 | - | - | - | - | - | -
Cc1cn(-c2cccnc2)c(C)c1CNC[C@H]1O[C@@H](n2cnc3c(N)ncnc32)[C@H](O)[C@@H]1O | - | . | . | 18µM | 9.2µM | -
CCOC(=O)c1ccc(NC(=O)c2c(Cl)cc(C)nc2C)cc1 | - | - | - | 3.26µM | 5.17µM | -
CC1CCN(C(=O)Cn2c(=O)n(CCc3ccccc3)c(=O)c3ccccc32)CC1 | ? | - | - | 15µM | 16µM | .
CCOC(=S)SCC(=O)Nc1ncc(C)s1 | - | ? | ? | ? | 23µM | ?
C=CCC[C@@H](Cc1ccc(F)cc1)C(=O)OC[C@@H](NC(=O)[C@@H](CC=C)CC(=O)N[C@H](CO)Cc1ccccc1)C(C)(C)C | ? | . | . | 23µM | 16µM | -
N#Cc1ccc(CS(=O)(=O)Cc2cccc(F)c2)cc1 | . | . | . | . | . | -
CCOc1ccc2[nH]c3c(NCC(C)C)ncnc3c2c1 | ? | ? | - | ? | 26µM | .
COc1cccc(C(=O)O/N=C(\N)c2ccccn2)c1OC | ? | - | ? | ? | 7.3µM | -
CC(=O)C1=CCC2C3CC=C4CC(O)CCC4(C)C3CCC12C (centres undefined) | . | . | . | . | . | -
O=S(=O)(Nc1ccc(-c2ccc3nncn3n2)cc1)c1cc(F)ccc1F | ? | . | . | ? | ? | -
